Measured values: the supplement of paper PMC10681739

What follows are sequences tested against T1, ETS1 (UniProt P14921) (assay: ETS1 binding intensity (PBM fluorescence), ETS1 alone (arbitrary fluorescence units); higher = stronger binding). Settings: ETS1 concentration 1 nM; RUNX1 concentration 0 nM.
T1 sequence: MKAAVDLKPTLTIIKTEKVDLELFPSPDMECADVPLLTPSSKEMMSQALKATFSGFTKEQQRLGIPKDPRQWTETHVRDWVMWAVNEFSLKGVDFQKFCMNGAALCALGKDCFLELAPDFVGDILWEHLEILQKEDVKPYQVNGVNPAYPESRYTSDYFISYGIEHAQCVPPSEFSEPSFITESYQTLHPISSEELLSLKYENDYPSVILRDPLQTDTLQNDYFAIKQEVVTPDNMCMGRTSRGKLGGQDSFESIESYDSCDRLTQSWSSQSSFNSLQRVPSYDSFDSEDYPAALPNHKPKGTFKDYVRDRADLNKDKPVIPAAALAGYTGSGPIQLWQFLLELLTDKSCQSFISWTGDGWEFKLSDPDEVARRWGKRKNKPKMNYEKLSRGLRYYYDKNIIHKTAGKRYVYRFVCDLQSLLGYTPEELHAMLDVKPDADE
Experimental: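 Cooperative genomic-context PBM: 36-bp genomic probes with neighbouring ETS1 and RUNX1 sites, double-stranded on Agilent 4x180k arrays. Full-length recombinant human ETS1 (1 nM) was incubated alone or with RUNX1 (25 nM) and detected with anti-ETS1 antibody plus Alexa488 secondary. Value is the median fluorescence intensity over 4 replicate spots; the ETS1+RUNX1 data were normalised to the ETS1-only data using probes without RUNX1 sites. The 36-bp variable region sits on the array probe with constant linker/primer flanks that are not printed.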
Sequence GAGAACTTCCGGTGCGCTCCCCGGGACTGCGGTCCC has an ETS1 binding intensity of 3420. For GACCAATGTAAACAAGGATGTGGGTTCTCCGGCCAC, the ETS1 binding intensity was 784. Sequence AGCTTTCCTTTTCCGGTTGCGGCGCCGCGCGTTGAT has an ETS1 binding intensity of 1800. For CAAGAGAAAGGAAGTGGAAGCTCTTGTGGTCTGGAA, the ETS1 binding intensity was 1460. AGGGTTGGGGAGGATGTTGTGGTTATTATTGACATA gave an ETS1 binding intensity of 845. With AACTAGGCTTTTCTTTCCTGTGGTCCTTAAGGAGGC the ETS1 binding intensity was 461. GCACGCCATCGAGGAAGTGGGTTTACTGTGTATTTC was tested, and the ETS1 binding intensity was 916. In the case of GTGGCTATGGGAAGTGGGGTGCGGTTTCTGCCGGGG, the ETS1 binding intensity is reported as 554. Work on CGCCGGACGTAGTGACGTAGCGCGCAGCCGCAGCGG yielded an ETS1 binding intensity of 442. TTACTGCCGGAACTTGGGACCTTTGTAACCACGTCT gave an ETS1 binding intensity of 524. TTGTCAGATGGCGAAGGAAACCGCGAAATTCGCCAT gave an ETS1 binding intensity of 608. For ATGGGTACAGGATTTCCTTTTGTGGTGATGAAAATG, the ETS1 binding intensity was 697. For GGAGGGCTTCCTGCCCACCACCACCCACAGCAGCTG, the ETS1 binding intensity was 730. In the case of TGCAAGAGGAAGCTGGGGTTTGTGGTTCATGTTTTG, the ETS1 binding intensity is reported as 528. ACGCGCTCCCTCACTTCCTGCGGCTTTTGGTCCCTC showed an ETS1 binding intensity of 1310. In the case of GCGCCATTTCCGCTGCGCAAGGCACCACAGGCCCTG, the ETS1 binding intensity is reported as 1140. CAGATTCGTGTTTCCGTGCCCGCAGCTCCGTCAGCT showed an ETS1 binding intensity of 467. GGGCTCGGGGAGGAAGCGGTGGTTTCTCTTTGAAGC gave an ETS1 binding intensity of 696. For GGACACAGGCTTCCGCGTTACCGACACCGCGTGGGG, the ETS1 binding intensity was 451. CTTCTCGCGGAAGCGGCACAAGCCGCAGTACAGCGC showed an ETS1 binding intensity of 301. In the case of TCATATCCGGCAGGAATGGGTTTTGTGGCTTTGTGC, the ETS1 binding intensity is reported as 752. CAGGGTGGAAACAGGAAGAGAAACCACACTTAACCT was tested, and the ETS1 binding intensity was 1540. GCATGTTCAAAAGGATGTGGGTGCTTACCTAGTGCC was tested, and the ETS1 binding intensity was 956. CCCACTCCACTTCCGCCACCGCCGCAGCCGCCGCTG showed an ETS1 binding intensity of 1430. In the case of CTCCGATTGAGAACAGGAAGCCACAGGCCAATACAA, the ETS1 binding intensity is reported as 2660. Work on CCCCGGGAAGGGAAGTTTGTGGCGGAGGAGGTTCGT yielded an ETS1 binding intensity of 592. CCACGCCCCCTCCTTCCGCTGCGGGAGATAGCCACT was tested, and the ETS1 binding intensity was 787. GTAGCTCCTCCCACTTCCCGTGGTTTTCGGTTGAAC gave an ETS1 binding intensity of 564. GCACGTGTTTCCTGGGGCTGCACCACAGCACCACAC gave an ETS1 binding intensity of 444. In the case of GGCTTCCGCCGCCACCACTGCCCCTCAACCGCCACG, the ETS1 binding intensity is reported as 518. For CTTTCGGGGGCGGAAGTTGCGGTGCATTGTAGGTTC, the ETS1 binding intensity was 7760. Sequence GACCAGGCGAGAGGATGTGGGTATGAGGGAGGAGCT has an ETS1 binding intensity of 819. For GTTGAGTAGTGACAGGAAGTGACCGCAAGGGGGCGC, the ETS1 binding intensity was 10700. With ATCTTGGCCCATATCCTGTGGTGTTCTGCTAGAGGT the ETS1 binding intensity was 768. For GCCCCTCTTCCTGACTCACACAACCGCCTCTAGTCT, the ETS1 binding intensity was 457. For CCATCCAGGAAGCTTATGGTGCAACCGCAGTGTGCC, the ETS1 binding intensity was 483. Sequence AGCGCCACACTTCCGCTTTGCGGCAGTGTGCGCCCC has an ETS1 binding intensity of 3490. In the case of GCCCAGGCAGGAAGCCAGGCGCCCACAGGTTGGCAG, the ETS1 binding intensity is reported as 990. In the case of GGTACCAAGGGCAGAGGATGTGGTGAGGTGTGGAGG, the ETS1 binding intensity is reported as 940. For TGCGCGCCGGCTTCCGCTGCGGCCAGTCGGGCGGCG, the ETS1 binding intensity was 668.
